Reference: PubChem BioAssay (NCI)
This is part of a sample that, as a whole, favours compounds with a hit. Of some 83,000 tested, about 20% had one in any assay.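 Assay: single dose, 48 h. Readout: percent growth (0 = no net growth; negative = cell death). Active: <10.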 Values without a mark were called inactive. Activity calls are given as the source filed them.

Experiments:
Assay in all cases: NCI-60 one-dose screen, 48 h (100 = growth as untreated, 0 = no growth, -100 = all killed)
DU-145 prostate = details: 10 µM
K-562 leukemia = details: 10 µM
MALME-3M melanoma = details: 10 µM
MDA-MB-231 breast = details: 10 µM
RXF 393 renal = details: 10 µM
SF-268 CNS = details: 10 µM
SF-295 CNS = details: 10 µM
SF-539 CNS = details: 10 µM
UACC-257 melanoma = details: 10 µM
M14 melanoma = details: 10 µM
HCT-15 colon = details: 10 µM
HT29 colon = details: 10 µM
SNB-75 CNS = details: 10 µM
SNB-19 CNS = details: 10 µM
U251 CNS = details: 10 µM
PC-3 prostate = details: 10 µM
SK-MEL-5 melanoma = details: 10 µM
UACC-62 melanoma = details: 10 µM unless noted
LOX IMVI melanoma = details: 10 µM
SK-MEL-28 melanoma = details: 10 µM

Compound	growth (DU-145 prostate)	growth (K-562 leukemia)	growth (MALME-3M melanoma)	growth (MDA-MB-231 breast)	growth (RXF 393 renal)	growth (SF-268 CNS)	growth (SF-295 CNS)	growth (SF-539 CNS)	growth (UACC-257 melanoma)	growth (M14 melanoma)	growth (HCT-15 colon)	growth (HT29 colon)	growth (SNB-75 CNS)	growth (SNB-19 CNS)	growth (U251 CNS)	growth (PC-3 prostate)	growth (SK-MEL-5 melanoma)	growth (UACC-62 melanoma)	growth (LOX IMVI melanoma)	growth (SK-MEL-28 melanoma)
C[N+](C)(C)C(=O)c1ccccc1	114%	117%	117%	97.5%	114%	98.2%	114%	98.9%	109%	95.2%	101%	104%	94.8%	102%	107%	102%	105%	94%	99.9%	116%
CCOc1ccc(Br)cc1/C=N\N=C\c1cc(Br)ccc1OCC	102%	95.3%	105%	108%	145%	97.6%	100%	101%	92.7%	98.6%	109%	107%	98.5%	117%	103%	93.8%	109%	104%	105%	115%
O=C1C=C(Nc2ccc([N+](=O)[O-])cc2)c2ccccc2C1=O	68.9%	13.2%	51.6%	22.5%	69.2%	55.6%	53.1%	36.8%	48.8%	13.3%	31.2%	99.4%	42.9%	52.8%	28.5%	23.9%	11.7%	17.7%	9.66% (active)	50.3%
CCC/C=C(\C)C(C)(C#N)C(=O)OCC (stereo not drawn)	124%	100%	107%	122%	105%	118%	112%	102%	86.2%	116%	113%	109%	87.8%	102%	102%	101%	103%	102%	99.9%	109%
c1ccc2c(N3CCCCC3)ncnc2c1	112%	94.3%	142%	96.5%	105%	102%	109%	85.3%	90.2%	100%	99.6%	76.2%	140%	99.4%	93%	87.3%	91.8%	91.3%	92.8%	115%
CCCCC/C=N/Nc1nc(C)cc(=O)[nH]1	114%	105%	103%	95.2%	105%	107%	88.8%	108%	93.1%	106%	116%	105%	99.2%	108%	96.6%	88.7%	104%	102%	94.3%	102%
Cc1cc(Cc2cc(C)c(N)cc2N)c(N)cc1N	105%	101%	95.2%	83.9%	103%	90.9%	104%	103%	85.3%	101%	103%	95.9%	91.4%	96.3%	88.9%	85.4%	91.9%	95.5%	87.3%	112%
O=C1C[C@H](c2ccccc2)[C@H](c2ccccc2)C1	121%	111%	89.6%	99.1%	111%	105%	108%	103%	107%	103%	102%	105%	91.8%	96.1%	103%	79.4%	104%	90.2%	102%	109%
COc1cc2nc3cc([N+](=O)[O-])ccc3c(Cl)c2cc1OC	103%	98.8%	94.5%	99.4%	120%	99.8%	103%	96.4%	93.1%	96.6%	94.6%	105%	104%	106%	89.1%	90.9%	99.1%	74.8%	105%	108%
O=C(O)CCCC(=O)O	99.8%	120%	83.8%	106%	99.5%	94.1%	110%	104%	87.9%	106%	101%	106%	85.7%	99.4%	94.3%	95.1%	102%	105%	95.3%	102%
CC(=O)c1c[nH]c2ccccc12	124%	103%	95.2%	114%	104%	113%	100%	105%	104%	102%	101%	118%	88.1%	105%	95.7%	86.1%	103%	97.5%	102%	103%
S=c1sc2ccccc2n1CN1CCCCC1	99.8%	124%	86.6%	98.4%	110%	92.5%	102%	105%	104%	100%	102%	101%	77.6%	104%	104%	77.2%	104%	104%	84.5%	106%
Cc1ncc(C#N)c(N)n1	114%	120%	93.8%	98.9%	89.6%	107%	98%	105%	106%	95.9%	100%	112%	77.8%	102%	100%	90%	–	99.7%	100%	102%
CCCOC(=O)C(O)c1ccccc1 (stereo not drawn)	113%	129%	96.8%	90%	111%	99.7%	109%	101%	108%	93.8%	97.5%	103%	96.7%	107%	115%	101%	104%	98.2%	104%	116%
c1cc[n+](C2c3ccccc3C([n+]3ccccc3)c3ccccc32)cc1 (stereo not drawn)	91.7%	72.9%	53.1%	70.6%	61.6%	23%	52%	27.9%	80.1%	96%	103%	73.4%	17.9%	26.7%	21.5%	58.4%	27.6%	67.3%	76.1%	61.6%
CC1=CC(C)(C)NC(=S)N1c1ccc(S(=O)(=O)O)c2cccc(S(=O)(=O)O)c12	111%	116%	115%	98.3%	107%	104%	113%	105%	112%	107%	105%	133%	90.5%	109%	113%	92.5%	–	97.5%	107%	112%
CC1CCCCN1C(=S)Nc1ccc(S(=O)(=O)N2CCCCC2)cc1 (stereo not drawn)	106%	84.6%	130%	119%	109%	97.2%	79.2%	96.9%	105%	89.2%	99.2%	94%	129%	109%	95.7%	83%	103%	95.6%	105%	98.6%
